Results taken from PubChem BioAssay AID488835 (Broad Institute, 2010).
Out of some 1,400 compounds screened, about 140 (10%) were called active.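 Rule for the calls: active = Half-maximal inhibitory dose from the fit at or below ten times the top valid tested dose; inconclusive = Invalid fit, or flat curve showing 30 to 70% inhibition; inactive = the rest.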 Not all results are given here. Potency and affinity values are given separately.

Biological target: Lysine-specific demethylase 4C (Homo sapiens) (UniProt Q9H3R0)
Assay: GASC-1 (JMJD2C) histone demethylase inhibitors, dose response, biochemical, DELFIA europium, cherry-picked samples (AID 488835);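 note: signal is the H3K9me2 demethylation product detected by a dimethyl-specific antibody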
Details: GST-JMJD2C(1-420), H3K9me3 demethylation; series mostly up to 6 µM

Chain of Lysine-specific demethylase 4C (Homo sapiens) (Q9H3R0 1-420 limits assumed): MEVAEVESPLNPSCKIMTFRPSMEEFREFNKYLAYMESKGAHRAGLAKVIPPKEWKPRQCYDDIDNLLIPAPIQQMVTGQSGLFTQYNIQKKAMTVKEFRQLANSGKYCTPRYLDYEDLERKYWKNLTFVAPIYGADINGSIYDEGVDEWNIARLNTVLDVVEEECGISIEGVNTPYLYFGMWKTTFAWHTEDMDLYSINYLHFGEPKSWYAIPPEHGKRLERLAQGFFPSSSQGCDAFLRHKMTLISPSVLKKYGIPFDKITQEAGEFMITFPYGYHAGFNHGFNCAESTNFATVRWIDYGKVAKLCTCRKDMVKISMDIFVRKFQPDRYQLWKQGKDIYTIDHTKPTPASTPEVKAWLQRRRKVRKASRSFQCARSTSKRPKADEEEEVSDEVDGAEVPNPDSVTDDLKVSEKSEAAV

outcome, inactive:
CCOC(=O)N1CCN(C(=S)NC(=O)c2ccc(F)cc2)CC1, COc1ccc(-c2nn(-c3ccccc3)cc2CNC(C)Cn2cncn2)c(F)c1 (stereo not given), CCOc1ccc(N2CC(C(=O)Nc3nnc(Cc4ccc(OC)cc4)s3)CC2=O)cc1 (stereo not given), CCCCN1CC[C@H]2C=CC[C@@H](C(=O)Nc3ccc(OC)cc3)[C@H]2C1=O, O=S(=O)(Nc1ccccc1)c1ccc(NS(=O)(=O)c2c(F)cccc2F)cc1, C[C@H](CO)N1C[C@H](C)[C@@H](CN(C)C(=O)Nc2ccc(C(F)(F)F)cc2)Oc2c(NC(=O)Nc3ccc4c(c3)OCO4)cccc2C1=O, COc1cc(/C=N/Nc2ccccc2)ccc1OC(=O)c1cccs1, COc1ccc(/C=N/Nc2ncnc(Cl)c2N)cc1OC, COc1cc(/C=N/N2C(=O)C3C4c5ccccc5C(c5ccccc54)C3C2=O)ccc1O (stereo not given), O=C(O)CCCC(=O)Nc1ccc(C(=O)NCc2cccnc2)cc1, N#CCN1CCC(c2cc(-c3ccco3)n[nH]2)CC1, CS(=O)(=O)N(CC(=O)O)c1cc(Cl)cc(Cl)c1, COc1ccc(N2CCN(C(=O)CSc3nnc(-c4ccco4)n3C)CC2)cc1, C[C@H](CO)N1C[C@H](C)[C@@H](CN(C)C(=O)Nc2ccccc2)Oc2c(NC(=O)c3ccncc3)cccc2C1=O, Cc1cccc2sc(NNC(=O)c3cc(=O)c4ccccc4o3)nc12, CN1N=C(C(F)(F)F)CC1=O, CSC1=NCCN1C(=O)c1cccc(C(F)(F)F)c1, Cn1c(=O)c(-c2ccccc2)nn2c3ccccc3nc12, Cc1ccc(Nc2c(-c3ccccn3)nc3cc(C)ccn23)cc1, CCOC(=O)N1CCC2(CC1)C(C#N)=C(N)OC1=C2C(=O)CC(C)(C)C1, C[C@H](CO)N1C[C@H](C)[C@@H](CN(C)Cc2ccc(C(=O)O)cc2)Oc2c(NC(=O)c3ccncc3)cccc2C1=O, O=C(O)Cn1cc(/C=C2/SC(=O)N(CC(=O)N3CCCCCC3)C2=O)c2ccccc21, O=C(O)CCC(=O)Nc1nc2nc(-c3ccccc3)cc(-c3ccccc3)n2n1, CCN(C[C@H]1N[C@@](C)(C(=O)OC)[C@H]2C(=O)N(Cc3ccccc3)C(=O)[C@@H]12)C(=O)Nc1ccc(F)cc1, Cc1cc(N2C(=O)C(=O)/C(=C(/O)c3ccc(F)cc3)C2c2cccc(Br)c2)no1 (stereo not given), COc1cccc(/C=C/C(=O)NCCc2ccc(OC)c(OC)c2)c1, CCc1ccc(-c2cc(C)no2)cc1S(=O)(=O)NCCc1ccc(OC)c(OC)c1, Cc1ccccc1NS(=O)(=O)c1ccc(C(=O)NCC(c2ccco2)N(C)C)cc1 (stereo not given), COc1ccccc1/C=C/C(=O)Nc1ccc(N2CCOCC2)cc1, Cc1cc(C)c2cc(C#N)c(SCC(=O)Nc3ccc4c(c3)OCO4)nc2c1, O=C(/C=C\Nc1ccc(Cl)cn1)c1ccc(Br)cc1, CCCNC1=C(N(C(C)=O)c2cccc(F)c2)C(=O)c2ccccc2C1=O, C#CCOCCOCCOCCNc1nc(N2CCN(C(=O)[C@H](CCC(=O)O)n3cc(CN)nn3)CC2)nc(N2CCN(C(=O)[C@H](CCCN=C(N)N)n3cc(C(N)[C@@H](C)CC)nn3)CC2)n1 (stereo not given in full), C#CCOCCOCCOCCNc1nc(N2CCOCC2)nc(N2CCN(C(=O)[C@H](CCCN=C(N)N)n3cc(C(N)[C@@H](C)CC)nn3)CC2)n1 (stereo not given in full), C#CCOCCOCCOCCNc1nc(N2CCN(C(=O)[C@H](CCCN=C(N)N)n3cc(C(N)[C@@H](C)CC)nn3)CC2)nc(N2CCN(C(=O)[C@H](CCC(=O)O)n3cc([C@@H](N)[C@H](C)CC)nn3)CC2)n1 (stereo not given in full), C#CCOCCOCCOCCNc1nc(N2CCN(C(=O)[C@H](CCCN=C(N)N)n3cc(C(N)[C@H](C)CC)nn3)CC2)nc(N2CCN(C(=O)[C@H](CC(N)=O)n3cc(C(N)[C@@H](C)CC)nn3)CC2)n1 (stereo not given in full), Oc1cc2ccccc2cc1-c1nnc2n1-c1ccccc1SC2, CC(=O)Nc1sc2c(c1CN1CCN(C)CC1)CCCC2, COc1ccc(S(=O)(=O)N2CC(O)CC2C(=O)OCc2nc3sc(C)c(C)c3c(=O)[nH]2)cc1 (stereo not given), CC1CCN(C(=O)CSc2nnc(CNC(=O)c3c(F)cccc3F)o2)CC1, CNC(=O)c1sccc1-n1cccc1, CCOC(=O)C1(C)NC(c2cccs2)C2C(=O)N(c3ccc(OC)cc3)C(=O)C21 (stereo not given), Cc1ccccc1CNc1nnnn1C, O=C(N/N=C/c1ccc(O)cc1)c1cncc(Br)c1, Oc1ccc(Br)cc1/C=N/Nc1nc(N2CCCCC2)nc(N2CCOCC2)n1, CN1CCC[C@H]1CCNC(=O)c1c(-c2ccsc2)sc2ccccc12, Cn1c(=O)c2[nH]c(N3CCN(c4cccc(O)c4)CC3)nc2n(C)c1=O, CC(OC(=O)CN1C(=O)COc2ccccc21)C(=O)NCc1ccc(F)cc1 (stereo not given), Cc1ccc(C(C)C)c(Oc2nnnn2-c2ccccc2)c1, O=C(c1cc2c(s1)CCC2)N1C(=O)c2ccccc2S1(=O)=O, O=C(Cn1cncn1)NCc1cc(F)ccc1F, C[C@H]1CN([C@@H](C)CO)C(=O)c2cccc(NC(=O)C3CC3)c2O[C@H]1CN(C)Cc1ccncc1, C[C@H](CO)N1C[C@H](C)[C@@H](CN(C)CC2CCCCC2)Oc2c(NC(=O)C3CC3)cccc2C1=O, C[C@H](CO)N1C[C@H](C)[C@@H](CN(C)S(=O)(=O)c2cccs2)Oc2c(NC(=O)CCC(F)(F)F)cccc2C1=O, Cc1ccc(NC(=O)COC(=O)CCc2c[nH]c(=O)[nH]2)cc1, COc1cc([N+](=O)[O-])ccc1NC(=O)CSc1nccn1C, COc1ccc(OC)c(/C=C2\SC(=S)N(Cc3cccnc3)C2=O)c1, O=C(N1CCN(c2ccccc2)CC1)C12CC3CC(CC(C3)C1)C2, CSc1nsc(SCC(=O)Nc2c(C)n(C)n(-c3ccccc3)c2=O)n1, O=C(NNC(=O)c1ccc(SCC2CCCO2)c([N+](=O)[O-])c1)c1ccc(Cl)c([N+](=O)[O-])c1 (stereo not given), CCCCC(=O)NC(NC(=S)N1CCOCC1)C(Cl)(Cl)Cl (stereo not given), CC(C)(C)n1nc2c(c1NC(=O)c1ccc(Br)o1)CS(=O)C2 (stereo not given), O=C(Nc1ccc(-c2nc3ncccc3o2)cc1)c1ccc(Br)o1, COc1ccc(S(=O)(=O)Nc2ccc3c(c2)C(=O)N([C@H](C)CO)C[C@H](C)[C@@H](CN(C)S(=O)(=O)c2c(C)noc2C)O3)cc1, COC(=O)CN1C(=O)[C@H]2[C@@H](/C=C/c3ccccc3)N3C(=O)CN(Cc4ccccn4)C(=O)[C@@]3(Cc3ccccc3)[C@H]2C1=O, COC(=O)c1ccc(/C=C/c2c(-c3ccc(OC)cc3)sc3ccccc23)cc1, COc1ccc2c(C(=O)CN3CCN(c4ccccc4)CC3)c[nH]c2c1, Cc1noc(C)c1C(=O)Nc1ccc2ccccc2c1, Cc1noc(C)c1NC(=O)N(C)C[C@H]1Oc2ccc(NC(=O)CCC(F)(F)F)cc2C(=O)N([C@H](C)CO)C[C@@H]1C, Fc1ccccc1OCCCCn1cncn1, CC(C)=CCN1CCN(Cc2cn[nH]c2C2CCCCC2)CC1CCO (stereo not given), O=C(C[C@H]1C/C=C/CC[C@@H](Cc2ccc(F)cc2)C(=O)O[C@@H](c2ccccc2)CNC1=O)NCCO, CCOC(=O)C1CCN(S(=O)(=O)c2cc3c4c(c2)C(C)C(=O)N4CCC3)CC1 (stereo not given), CCn1nc(C(=O)NNC(=O)COc2ccc(OC)cc2)c2ccccc2c1=O, COc1ccc(NC(=O)NCCCCc2ccccc2)c(OC)c1, O=c1nc(SCc2cccc(C(F)(F)F)c2)nc2ccccn12, Cc1cccc(NC(=S)N(CCN2CCOCC2)Cc2cc3cc4c(cc3[nH]c2=O)OCO4)c1, CCCCn1c(=O)[nH]c(=O)c2c1nc(-c1cc(Cl)c(OC)c(OC)c1)n2C, CNc1nc2c(c(=O)[nH]c(=O)n2C)n1CCCc1ccccc1, CCOC(=O)Cn1nc(C)c2c1CCCC2=O, CCC(NS(=O)(=O)c1cccs1)c1ccc(C)cc1 (stereo not given), O=S1(=O)CCC(N=Nc2c(O)n(Cc3ccccc3)c3ccccc23)C1 (stereo not given), Cc1ccccc1Cn1c2ccccc2c2cn[nH]c(=O)c21, C[C@H](N)c1nnc(SCC(=O)N(C)C)o1, COc1ccc(CCNC(=O)CSCc2n[nH]c(=O)[nH]2)cc1OC, CCOc1ccccc1Nc1ncnc2ccccc12, CCOC(=O)c1csc(N/N=C2\CCc3ccccc32)n1, COc1ccc(/C=N/N=C2\CC3CCC2(C)C3(C)C)cc1O (stereo not given), Cc1cc(C)c(NC(=O)CS(=O)CC(=O)Nc2ccc(F)cc2F)c(C)c1 (stereo not given), Cc1cccc2c1-c1sc(C(=O)Nc3cccc([N+](=O)[O-])c3C)cc1CO2, Fc1cccc(F)c1/C=N/N1CCOCC1, COc1cccc(CSc2nnc(C(F)(F)F)n2Cc2ccc(F)cc2)c1, O=C1CCCC2=C1C(c1ccc(OS(=O)(=O)c3ccc(Cl)cc3)cc1)C1=C(CCCC1=O)O2, O=C1c2ccc([N+](=O)[O-])cc2C(=O)N1Cc1cccnc1, COc1ccc(CCNC(=O)c2ccc(N3CCCCS3(=O)=O)cc2)cc1OC
